Screening data deposited in PubChem by SRMLSC.
Spn DPM-DC inh: S. pneumoniae DPM-DC inhibition | purified DPM-DC, PK/LDH coupled NADH fluorescence | calls only at 10 µM | 65,000 compounds, 0.49% hits | AID 556;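 active means the 320 compounds with the highest percent inhibition in the single-dose primary screen, excluding strongly autofluorescent ones, cut at about 32% in these data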;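 further: kinetic rate of NADH fluorescence loss reporting ADP formed by the decarboxylase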
Spn PMK inh: S. pneumoniae PMK inhibition. purified PMK, PK/LDH-coupled NADH absorbance 340 nm. inhibition, % at 10 µM. 65,000 compounds, 0.49% hits. AID 539;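 active means top-ranked compounds by inhibition in the single 10 µM screen, taking a fixed number of the strongest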;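 further: 0% = full reaction with DMSO carrier and 100% = background rate without enzyme reaction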
Fluor 339 460: intrinsic fluorescence of library compounds, ex339/em460 – biochemical, MLSMR library, data from DPM-DC assay, artefact control, profiling panel; compound autofluorescence, ex339/em460 nm, NADH buffer; hits give high values; 1 = no-compound wells, NADH background; fluorescence fold increase at 10 µM; 65,000 compounds, 5.5% hits;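 active means at 10 µM, mean starting fluorescence two-fold or more over control wells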;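 further: signal is the first read of a kinetic run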
Abs 340nm: compounds absorbing at 340 nm | compound absorbance at 340 nm, fold over control | fold change at 10 µM | 65,000 tested, under 10 active | AID 708;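 active means at 10 µM dose, initial 340 nm absorbance at least 2 fold that of control wells; inactive means change under 2 fold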;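 further: initial absorbance extrapolated from kinetic A340 decline of NADH oxidation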
Spn MK inh: inhibitors of Streptococcus pneumoniae mevalonate kinase; AID 555; 65,000 compounds, 0.48% hits; purified MK, PK/LDH-coupled NADH absorbance 340 nm; inhibition, % at 10 µM;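 active means ranked among the strongest by inhibition in the single 10 µM screen, a fixed top-ranked set picked for dose follow-up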
NADH enzymes: inhibitors of enzymes used to reach an NAD/NADH endpoint | IC50, µM (titrated, usually from 10 µM), for the others: at the top dose inhibition | coupled PK/LDH NADH assays, four targets | AID 774 | 65,000 compounds, 0.02% hits;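 active means single-dose screening hits from any of four coupled enzyme assays that gave an IC50 when retested across doses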;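 further: the DPM-DC format reads NADH fluorescence rather than 340 nm absorbance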
Starred values were filed as active, the others as inactive; i = inactive; · = no result shown; + = active, no number. Rows were chosen to be rich in hits. Some 6.3% of all compounds tested hit in one or more screens of this group.

SMILES | Spn DPM-DC inh | Spn PMK inh | Fluor 339 460 | Abs 340nm | Spn MK inh | NADH enzymes
O=P1(Nc2cccnc2)COc2ccccc2OC1 | i | 7.0 | 1.04 | 1.02 | 10.0 | 6.0%
Oc1ccc(Br)cc1CN1CCN(c2ccccc2)CC1 | i | 0.0 | 1.08 | 1.03 | 3.0 | 1.0%
COC(=O)CC1(CC(=O)OC)C(=O)NC(=O)NC1=O | i | 2.0 | 1.07 | 1.03 | 0.0 | 1.0%
Cc1ccnc(-n2c(C)nc3ccccc3c2=O)c1 | i | 8.0 | 1.11 | 1.04 | 9.0 | 6.0%
CC(C)OC(=O)c1c(N)n(Cc2ccco2)c2nc3ccccc3nc12 | · | 27.0 | 2.28* | 1.09 | 5.0 | 16.0%
CCOC(=O)c1c(C)n(Cc2ccco2)c2ccc(O)cc12 | i | 2.0 | 1.06 | 1.03 | 0.0 | 1.0%
COc1ccc(CCNC(=O)c2c(N)n(CCN3CCOCC3)c3nc4ccccc4nc23)cc1 | · | 9.0 | 3.36* | 1.03 | 3.0 | 2.0%
CN1C[C@H](CNC(=O)OCc2ccccc2)C[C@@H]2c3cccc4c3c(cn4C)C[C@H]21 | i | 5.0 | 1.13 | 0.98 | 6.0 | 3.0%
CCOC(=O)c1c(N)n(CCCOC(=O)c2ccco2)c2nc3ccccc3nc12 | · | 13.0 | 4.01* | 1.11 | 9.0 | 11.0%
CC(=O)c1c(C)n(CC2CCCO2)c2ccc(O)cc12 (stereo unspecified) | i | 9.0 | 1.07 | 1.08 | 9.0 | 6.0%
Cc1nn(Cc2ccccc2Cl)c(Cl)c1C(=O)OCC(=O)NCc1ccco1 | i | 0.0 | 1.06 | 0.99 | 6.0 | 1.0%
Nc1ccccc1C(=O)OCCOc1ccccc1 | i | 10.0 | 2.8* | 1.04 | 7.0 | 7.0%
Nc1c(C(=O)NC2CCCC2)c2nc3ccccc3nc2n1CC1CCCO1 (stereo unspecified) | · | 11.0 | 3.73* | 1.03 | 11.0 | 11.0%
CCn1nc(-c2ccccc2)nc2c(=O)n(C)c(=O)nc1-2 | + | 11.0 | 0.67 | 0.8 | 11.0 | 32.8µM*
O=C(Cc1cccs1)N1CCC2(CC1)OCCO2 | i | 5.0 | 1.08 | 1.03 | 4.0 | 3.0%
CC(C)(C)n1c(O)c(C=Nc2ccc3c(c2)CCC3)c(=O)[nH]c1=O | i | 10.0 | 2.07* | 1.14 | 0.0 | 12.0%
COCCOC(=O)c1c(N)n(Cc2ccco2)c2nc3ccccc3nc12 | · | 8.0 | 2.33* | 1.05 | 9.0 | 9.0%
COc1ccc(Cn2c(N)c(C(=O)NCc3ccco3)c3nc4ccccc4nc32)cc1OC | · | 6.0 | 3.66* | 1.02 | 7.0 | 7.0%
COc1cc(CN2CCN(C(=O)COc3ccccc3)CC2)cc(OC)c1OC | i | 0.0 | 1.1 | 1.03 | 47.0* | 16.0%
CC(C)(C)OC(=O)c1c(N)n(Cc2ccco2)c2nc3ccccc3nc12 | · | 5.0 | 2.5* | 0.98 | 8.0 | 4.0%
COCCOC(=O)c1c(N)n(Cc2ccc(OC)cc2)c2nc3ccccc3nc12 | · | 10.0 | 3.89* | 1.08 | 8.0 | 9.0%
Nc1c(C(=O)NCCN2CCOCC2)c2nc3ccccc3nc2n1Cc1ccco1 | · | 9.0 | 3.89* | 1 | 14.0 | 12.0%
CC1CCCCN1CC(=O)c1ccc2cc[nH]c2c1 (stereo unspecified) | i | 5.0 | 1.93 | 1.1 | 4.0 | 13.0%
COc1cc(CN2CCN(c3cc(C)ccc3C)CC2)ccc1O | i | 7.0 | 1.07 | 1.06 | 22.0 | 10.0%
COC(=O)CCCNC(=O)CN1CC(c2ccccc2)CC1=O (stereo unspecified) | i | 13.0 | 1.13 | 1 | 9.0 | 7.0%
SMILES | Spn DPM-DC inh | Spn PMK inh | Fluor 339 460 | Abs 340nm | Spn MK inh | NADH enzymes
O=c1cccc2n1CC1CC2CN(c2ncnc3c2cnn3-c2ccc(Cl)cc2)C1 (stereo unspecified) | i | 0.0 | 1.12 | 1.06 | 8.0 | 3.0%
O=C(c1ccco1)C12CN3CN(CN(C3)C1)C2 | i | 0.0 | 1.06 | 1 | 5.0 | 2.0%
CN1CC=C2C(C#N)=C(N)C(C#N)(C#N)C(c3ccncc3)C2C1 (stereo unspecified) | i | 0.0 | 2.01* | 1.07 | 0.0 | 4.0%
Cc1ccc2cc3cc(C(=O)N4CCC5(CC4)OCCO5)oc3nc2c1 | i | 12.0 | 3.52* | 1.2 | 5.0 | 15.0%
CN(C)CP(=O)(O)CN(C)C=O | i | 13.0 | 1.1 | 1 | 13.0 | 9.0%
OC1(CN2CCOCC2)C2CC3CC(C2)CC1C3 (stereo unspecified) | i | 11.0 | 1.07 | 0.97 | 7.0 | 8.0%
CC12CN3CC(C)(CN(C1)C3c1ccco1)C2=O (stereo unspecified) | i | 10.0 | 1.1 | 1.04 | 6.0 | 6.0%
Cc1cc(C)c(C(=O)CN2CCOCC2)c(C)c1 | i | 9.0 | 1 | 0.99 | 11.0 | 3.0%
O=P(C(c1c[nH]c2ccccc12)N1CCOCC1)(N1CCOCC1)N1CCOCC1 (stereo unspecified) | i | 13.0 | 1.05 | 1.01 | 0.0 | 4.0%
O=C1NCCN2CCCC12 (stereo unspecified) | i | 12.0 | 1.06 | 1.01 | 1.0 | 4.0%
COc1cccc(-n2c(C)nc3ccccc3c2=O)c1 | i | 9.0 | 1.07 | 1.02 | 2.0 | 4.0%
CCCCn1c(N)c(C(=O)NCCN2CCOCC2)c2nc3ccccc3nc21 | · | 14.0 | 2.08* | 1.08 | 0.0 | 7.0%
CC(C(N)=O)N1CC(c2ccc(Cl)cc2)CC1=O (stereo unspecified) | i | 17.0 | 1.01 | 0.99 | 6.0 | 10.0%
O=c1c2ccccc2[se]n1-c1ccccc1 | + | 100.0* | 1.11 | 1.07 | 72.0* | 55.5µM*
COC(=O)c1c(N)n(Cc2ccc(OC)cc2)c2nc3ccccc3nc12 | · | 1.0 | 3.71* | 1.05 | 5.0 | 3.0%
O=c1[nH]c2c(c(=O)n1C1CCCCC1)CCC2 | i | 6.0 | 1.08 | 1.04 | 5.0 | 5.0%
CCCCn1c(C)c(C(=O)OCC)c2c(CN3CCOCC3)c(O)ccc21 | i | 8.0 | 1.02 | 0.99 | 5.0 | 11.0%
CCCCNC(=O)c1c(N)n(CCCOC)c2nc3ccccc3nc12 | · | 0.0 | 2.42* | 1.02 | 3.0 | 1.0%
CC[C@@H](CO)NC(=O)[C@@H]1C=C2c3cccc4c3c(cn4C)C[C@H]2N(C)C1 | · | 3.0 | 2.46* | 1 | 7.0 | 4.0%
CCCNc1oc(-c2cccc3ccccc23)nc1C#N | · | 5.0 | 3.77* | 1.06 | 7.0 | 6.0%
Cc1cc2c(C(F)(F)F)cc(=O)oc2c2c1NCCC2 | i | 26.0* | 1.27 | 1.04 | 0.0 | 9.0%
COc1cc(OC)c(OC)cc1CNC(C)C(O)c1ccccc1 (stereo unspecified) | i | 13.0 | 1.06 | 1.02 | 10.0 | 8.0%
Nc1c(C(=O)NCCc2ccccc2)c2nc3ccccc3nc2n1CCN1CCOCC1 | · | 2.0 | 3.88* | 1 | 9.0 | 6.0%
